Source: PubChem BioAssay

Experiment: basal HepG2 mitochondrial membrane potential changes, profiling panel, cell-based, JC-1 fluorescence, 24 h, 100 nL compound (AID 1167); note: test concentration not given here
Conditions: higher = more signal
For `COC(=O)CC=C[C@@H](C)[C@@H](C=NOC[C@@H](C)[C@H](OCc1ccccc1)C(C)C)NS(=O)(=O)c1ccc(C)cc1`, the z-score was -0.685.
Work on `COc1cccc([C@H]2Oc3ccc(OC)cc3C(=NO[C@@H](C)c3cc(-c4c(C)cc(C)cc4C)no3)[C@@H]2O)c1` yielded a z-score of -2.54.
In the case of `CCN1C(=O)[C@H]2[C@H]3[C@H](O)[C@H](O)CC(=NNC(=O)OCc4ccccc4)[C@H]3CC[C@H]2C1=O`, the z-score is reported as -0.559.
With `CC(=O)OC[C@H]1O[C@H](CCON=C(C)CCN2CCCc3nc(C)c(C)cc32)C=C[C@@H]1OC(C)=O` the z-score was -0.689.
Compound `CCOC(=O)[C@H](Cc1ccccc1)NC(=O)CCC1CC(OC(=O)NCc2cccc3ccccc23)CC2(CCCC(COC(=O)NCCOc3ccccc3)O2)O1` (stereo partly specified) has a z-score of 0.161.
In the case of `CC(CCN1CCCc2nc(C)c(C)cc21)=NOC[C@@H](O)COCc1ccco1`, the z-score is reported as -1.46.
Compound `CC(CCC(=O)OC[C@H]1O[C@H](C#Cc2ccccc2)C=C[C@@H]1Oc1ccc(C)cc1)=NO[C@H](C)c1cn([C@@H]2COC[C@H]2O)nn1` has a z-score of -0.662.
Compound `C[C@H]1C=CCC(=O)OC[C@H](C)C(=O)N2CCC[C@H]2C(=O)OC1` has a z-score of 0.291.
`CC(=O)OC[C@H]1O[C@@H](ON=C2[C@H]3CCn4c(=O)n(-c5ccccc5)c(=O)n4[C@H]3[C@H](O)[C@@H]3O[C@H]23)[C@H](OC(C)=O)[C@@H](OC(C)=O)[C@@H]1OC(C)=O` showed a z-score of -0.506.
Work on `C[C@@H](c1ccccc1)N1C(=O)[C@H]2[C@H]3[C@H](O)[C@H](O)CC(=NNC(=O)OCc4ccccc4)[C@@H]3CC[C@H]2C1=O` yielded a z-score of -0.604.
For `CCOC(=O)CCN1C(=O)[C@H]2[C@H]3[C@H](O)[C@H](O)CC(=NNC(=O)OCC)[C@H]3CC[C@H]2C1=O`, the z-score was -0.357.
Work on `O=C1[C@H]2[C@H]3[C@H](O)[C@H](O)CC(=NOC[C@@H](O)COCc4ccco4)[C@@H]3CC[C@H]2C(=O)N1C1CCCCC1` yielded a z-score of -0.82.
For `CC(=O)OC[C@H]1O[C@H](CCON=C(C)C)C=C[C@@H]1OC(C)=O`, the z-score was -0.331.
For `COC(=O)[C@@H]1CC[C@H](C)[C@@H](c2ccc(C)cc2)N1C(=O)c1ccc(C=NOC[C@H]2O[C@H](c3ccccc3)C=C[C@@H]2Oc2ccc(OC)cc2)cc1`, the z-score was 2.64.
With `C=C(C)C(=O)OC[C@H]1CN2[C@@H](CC[C@@H](C)[C@@H]2c2ccc(Br)cc2)C(=O)O1` the z-score was 0.393.
`CCOC(=O)[C@H](Cc1ccccc1)NC(=O)CCC1CC(OC(=O)NCc2cccc3ccccc23)CC2(CCCC(COC(=O)NCCc3ccccc3OC)O2)O1` (stereo partly specified) showed a z-score of 0.527.
`CCOC(=O)[C@H](CC(C)C)NC(=O)CCC1CC(OC(=O)NCc2ccc3c(c2)OCO3)CC2(CCCC(COC(=O)NCCC(C)C)O2)O1` (stereo partly specified) showed a z-score of 0.449.
In the case of `CC(C)CON=C1C[C@@H](O)[C@@H](O)[C@@H]2[C@@H]3C(=O)N(C(C)(C)C)C(=O)[C@@H]3CC[C@@H]12`, the z-score is reported as -0.0218.
Work on `COc1ccc(O[C@H]2C=C[C@@H](c3ccccc3)O[C@@H]2COC(=O)CCC(C)=NOC[C@@H](O)COCc2ccco2)cc1` yielded a z-score of -0.918.
`CC(C)(C)N1C(=O)[C@H]2[C@H]3[C@H](O)[C@H](O)CC(=NOC[C@@H](O)COCc4ccco4)[C@@H]3CC[C@H]2C1=O` showed a z-score of -1.12.
In the case of `CC(CCN1CCCCc2nc(C)c(C)cc21)=NO[C@@H](C)c1cc(-c2c(C)cc(C)cc2C)no1`, the z-score is reported as 4.
`COC(=O)[C@H](C)NC(=O)CC=C[C@@H](C)[C@@H]1C=C[C@H](O)[C@@H](CO)O1` showed a z-score of -0.627.
For `CCN1C(=O)[C@H]2[C@H]3[C@H](O)[C@H](O)CC(=NOC[C@@H](O)COCc4ccco4)[C@H]3CC[C@H]2C1=O`, the z-score was -0.326.
`O=C1[C@H]2[C@H]3[C@H](O)[C@H](O)CC(=NOC[C@@H](O)COCc4ccco4)[C@@H]3CC[C@H]2C(=O)N1Cc1ccc2c(c1)OCO2` showed a z-score of 1.07.
`Cc1ccc(S(=O)(=O)N[C@@H]2COC(=O)CC=C[C@@H](C)[C@H](NS(=O)(=O)c3ccc(C)cc3)COC(=O)[C@H](C)NC(=O)CC=C[C@H]2C)cc1` showed a z-score of 0.209.
`COC(=O)CC=C1c2ccccc2[C@H](OC)[C@H]1C` showed a z-score of -0.8.
Work on `CCN(CC)CC(O)CN1CCCCc2nc(C)c(C)cc21` (stereo unspecified) yielded a z-score of 0.68.
`CC(C)CON=C1C[C@@H](O)[C@@H](O)[C@@H]2[C@@H]3C(=O)N(Cc4ccccc4)C(=O)[C@@H]3CC[C@H]12` gave a z-score of 0.974.
With `COc1ccc(OC[C@H]2CN3[C@@H](CC[C@@H](C)[C@@H]3c3ccc(Br)cc3)C(=O)O2)cc1` the z-score was -0.057.
With `O=C1[C@H]2[C@H]3[C@H](O)[C@H](O)CC(=NOCc4ccccc4)[C@H]3CC[C@H]2C(=O)N1C1CCCCC1` the z-score was -1.3.
For `CCOC(=O)CCN1C(=O)[C@H]2[C@H]3[C@H](O)[C@H](O)CC(=NOCC=C(C)CCC=C(C)C)[C@H]3CC[C@H]2C1=O`, the z-score was 0.572.
Compound `CC(=O)OC[C@H]1O[C@H](CC=NOC(C)CN2CCCc3nc(C)c(C)cc32)C=C[C@@H]1OC(C)=O` (stereo partly specified) has a z-score of -0.706.
`CCOC(=O)[C@H](CC(C)C)NC(=O)CCC1CC(OC(=O)NCc2ccc3c(c2)OCO3)CC2(CCCC(COC(=O)NCCc3ccccc3OC)O2)O1` (stereo partly specified) gave a z-score of -0.828.
Compound `COc1ccc(COC(=O)NN=C2C[C@@H](O)[C@@H](O)[C@@H]3[C@@H]4C(=O)N(Cc5ccc6c(c5)OCO6)C(=O)[C@@H]4CC[C@H]23)cc1` has a z-score of 0.301.
Work on `COc1cccc([C@H](O)Cn2cc(-c3ccc(CON=C(C)C)cc3)nn2)c1` yielded a z-score of -0.803.
Compound `CO[C@@H]1C=CCC(=O)N[C@@H](C)C(=O)OC[C@@H](NS(=O)(=O)c2ccc(C)cc2)[C@H](C)C=CCC(=O)OC[C@H]1C` has a z-score of 0.0105.
